For seven molecules, Potency results are on record in PubChem BioAssay (Tox21).

Where “and” joins values, the source holds several entries; their conditions need not be identical. Equal values may be shown once. Inconclusive results are not listed. More than one record can exist for a structure, and the calls need not agree. Calls of active or inactive are those of the source. Unless noted, calls follow the shape of the full dose curve.

A short description of assay [1]: Nuclear factor erythroid 2-related factor 2/antioxidant responsive element (Nrf2/ARE) small molecule agonists: qHTS cell viability counter screen in human keratinocytes (AID 1919968; active = well fitted cell-killing curve with a large enough effect in the repeat runs; also: nearly all actives have a fitted effect of over 55% in size; also: potency is read from the fitted curve at half-maximal effect). A digest of the protocol: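 HaCaT ARE reporter line, 1,500 cells/well; 5 h settle, 37 C/5% CO2; cpd in DMSO pinned; 23 h exposure; CellTiter-Fluor, 1 h; fluorescence.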
Assay [2] in a line: Nuclear factor erythroid 2-related factor 2/antioxidant responsive element (Nrf2/ARE) small molecule agonists: luciferase reporter gene qHTS assay in human keratinocytes (AID 1919969). Also: nearly all actives have a fitted effect of over 35% in size. A general note: A reporter such as luciferase makes a cellular process visible.
Assay [3] addresses Gonadotropin-releasing hormone receptor (Homo sapiens) (UniProt P30968). Put plainly: Human gonadotropin-releasing hormone receptor (GnRHR) small molecule agonists, calcium flux assay in GnRHR-HEK293 cells (AID 1920063). Also: nearly all actives have a fitted effect of over 35% in size. Also: potency is read from the fitted curve at half-maximal effect. The method, boiled down:
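GnRHR-HEK293, 1500 cells/well, 18 h 37 C/5% CO2; Ca dye 1 h 37 C; cpd pinned (DMSO), agonist mode; kinetic FL 480/540, 3 min, 1 s reads; 15 conc, n=3.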
(In general: A change in cytosolic calcium serves as a functional read-out for many receptors and channels.)

The nature of assay [4]: p53 small molecule agonists, cell-based qHTS assay with human liver microsomes: qHTS cell viability counter screen (AID 1963579). Also: nearly all actives have a fitted effect of over 45% in size. Also: potency is read from the fitted curve at half-maximal effect. A digest of the protocol: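 HLM-supplemented (0.5 mg/mL final) and NADPH-supplemented (0.5 mg/mL final) p53RE-bla cultures, 4,000 cells per well, were dosed with compounds in DMSO for 16 h at 37 C; luminescent ATP detection (CellTiter-Glo, 30 min, room temperature) quantified surviving cells.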
(In general: In qHTS, concentration-response curves come from the screen itself.)

Assay [5] can be described thus: p53 small molecule agonists, cell-based qHTS assay with rat liver microsomes: qHTS cell viability counter screen (AID 1963580). Also: nearly all actives have a fitted effect of over 45% in size. A digest of the protocol:
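p53RE-bla HCT-116 cells were exposed 16 h at 37 C to compounds with rat liver microsomes (0.5 mg/mL) and NADPH (0.5 mg/mL). Viability was measured in the same wells as ATP content by CellTiter-Glo luminescence.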

Assay [6] can be described thus: p53 small molecule agonists, cell-based qHTS assay: qHTS cell viability counter screen (AID 1963581). Also: nearly all actives have a fitted effect of over 45% in size. Also: potency is read from the fitted curve at half-maximal effect. A digest of the protocol:
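HCT-116 p53RE-bla cells, 4,000/well, plated 5 h before compound pin transfer; 16 h at 37 C; bla substrate 2 h RT; then CellTiter-Glo, 30 min RT, luminescence.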

In assay [7] the target is 5-hydroxytryptamine receptor 2A (Homo sapiens) (UniProt P28223). Kind of assay: 5-hydroxytryptamine receptor 2A (HTR2A) small molecule antagonists, cell-based qHTS assay (AID 1963586). Also: nearly all actives have a fitted effect of over 45% in size. A digest of the protocol:
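Antagonist-mode intracellular calcium assay: DOI (4 nM) added after 5 min compound pre-incubation at room temperature to dye-loaded HTR2A-CHO cells. Fluorescence followed for 3 min, sampled every second.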

Assay [8] has as its target Muscarinic acetylcholine receptor M1 (Homo sapiens) (UniProt P11229). Put plainly: Cholinergic receptor muscarinic 1 (CHRM1) small molecule antagonists, cell-based qHTS assay (AID 1963588). Also: nearly all actives have a fitted effect of over 40% in size. Also: potency is read from the fitted curve at half-maximal effect. A digest of the protocol:
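CHRM1-CHO calcium-flux assay, antagonist mode. Cells were seeded 18 h, dye-loaded 1 h at 37 C and given compound for 5 min at RT, then acetylcholine was added at 50nM. FDSS fluorescence was read 3 min; 15 concentrations, three runs.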

Assay [9] shares this target. Kind of assay: Cholinergic receptor muscarinic 1 (CHRM1) small molecule agonists, cell-based qHTS assay (AID 1963589). Also: nearly all actives have a fitted effect of over 35% in size. Also: potency is read from the fitted curve at half-maximal effect. A digest of the protocol:
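Human M1 in stable CHO line; 18 h plating, 1 h dye load 37 C; cpd added (agonist mode); Ca2+ fluorescence kinetic read, 1 s intervals; 15 conc, 3 runs.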

A short description of assay [10]: cAMP Responsive Elements (CRE) small molecule antagonists, cell-based qHTS assay (AID 1963591; active = well fitted inhibition curve with a large enough effect in the signal ratio in the repeat runs, not every such curve was filed as active; the % refers to the signal ratio). The method, boiled down:
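Beta-lactamase reporter read by FRET substrate (LiveBLAzer B/G) after 2 h at room temperature. CRE-bla HEK293T cells had received compound plus 0.25 uM (final) NKH477 for 3 h at 37 °C.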

Assay [11] concerns the target Beta-2 adrenergic receptor (Homo sapiens) (UniProt P07550). Put plainly: Adrenergic beta2 receptor (ADRB2) small molecule antagonists, cell-based qHTS assay (AID 1963592). Also: series mostly up to about 92 µM; nearly all actives have a fitted effect of over 50% in size. A digest of the protocol:
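Cells (CHO, stable ADRB2 overexpression) incubated 18-20hr at 37C; compounds added from DMSO; agonist mix (1nM isoproterenol, 100uM IBMX, 25uM Ro-20-1724) added; 0.5hr RT; d2-cAMP and anti-cAMP-cryptate added; 1hr RT; 665/615 nm read.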

Assay [12] shares this target. Put plainly: Adrenergic beta2 receptor (ADRB2) small molecule agonists, cell-based qHTS assay (AID 1963593).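 Also: CHO cells stably overexpressing human ADRB2.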 A digest of the protocol: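 CHO cells stably over-expressing ADRB2 were plated overnight at 37C, then dosed with compounds plus a stimulation mix containing 100uM IBMX and 25uM Ro-20-1724 for 0.5hr at room temperature. cAMP was measured by HTRF competition, 1hr.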

Assay [13] deals with D(2) dopamine receptor (Homo sapiens) (UniProt P14416). Kind of assay: Dopamine D2 receptor (DRD2) small molecule agonists, cell-based qHTS assay (AID 1963594). Also: nearly all actives have a fitted effect of over 35% in size. A digest of the protocol: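 HEK293 cells stably expressing human DRD2, pre-treated with PDE inhibitor Ro20-1724 (0.1 mM final) and compound 10 min at room temperature, then stimulated with NKH477 (200nM […]) for 30 min. cAMP read by HTRF (665/620 nm).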

Assay [14] has the same target. Put plainly: Dopamine D2 receptor (DRD2) small molecule antagonists, cell-based qHTS assay (AID 1963595; active = well fitted inhibition curve with a large enough effect in the signal ratio in the repeat runs, with a control signal flat; the % refers to the signal ratio). The method, boiled down: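 HEK293 cells stably expressing DRD2, preincubated with 0.1 mM Ro20-1724 and compounds 10 min, were stimulated with 200 nM NKH477 plus 12 nM quinpirole for 30 min at room temperature; cAMP measured by HTRF (665/620 nm).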
Assay [15] in a line: G protein-coupled receptor (GPCR) small molecule agonists, calcium flux assay: HEK293 wild type cell line counter screen (AID 1920065). A digest of the protocol:
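Kinetic fluorescence at Ex/Em 480/540, recorded every second over 3 min, served as the read-out after compound addition. Each compound was tested at 15 concentrations in triplicate on cells pre-loaded with calcium dye for 1 h.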

Assay [16] in a line: p53 small molecule agonists, cell-based qHTS assay with human liver microsomes (AID 1963577).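 Also: p53 response element beta-lactamase reporter cells with liver microsomes plus NADPH.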 A digest of the protocol: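 Reporter activation was measured by LiveBLAzer fluorescence intensity in p53RE-bla cells, which had been exposed to compounds for 16 h at 37 C alongside 0.5 mg/mL human liver microsomes and 0.5 mg/mL NADPH (final concentrations).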
Assay [17] can be described thus: p53 small molecule agonists, cell-based qHTS assay with rat liver microsomes (AID 1963578). The method, boiled down: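 Compound in DMSO added to p53RE-bla cells 5 h post-plating; rat microsomes/NADPH 0.5 mg/mL final; 16 h, 37 C; LiveBLAzer 2 h RT.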
The nature of assay [18]: p53 small molecule agonists, cell-based qHTS assay (AID 1963582; active = well fitted activation curve with a large enough effect in the signal ratio in the repeat runs, not every such curve was filed as active; the % refers to the signal ratio). The method, boiled down:
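Reporter line: p53RE-bla. Pre-incubation 5 h, 37 C, 5% CO2; compound (DMSO, pin tool) 16 h, 37 C; B/G FRET substrate 2 h RT; fluorescence intensity read.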

The target of assay [19] is 5-hydroxytryptamine receptor 2A (Homo sapiens) (UniProt P28223). Kind of assay: 5-hydroxytryptamine receptor 2A (HTR2A) small molecule agonists, cell-based qHTS assay (AID 1963587). Also: nearly all actives have a fitted effect of over 30% in size. The method, boiled down:
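CHO cells stably expressing human HTR2A, plated 18 h, loaded with calcium dye 1 h at 37 C. Agonist mode: compounds added and intracellular calcium fluorescence recorded kinetically for 2 min at 1 sec intervals.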

Assay [20] can be described thus: cAMP Responsive Elements (CRE) small molecule agonists, cell-based qHTS assay (AID 1963590). A digest of the protocol: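 HEK 293T CRE-bla, 2,000 cells/well, 18 h preincubation 37 C/5% CO2; cpds (DMSO) pinned, 3 h; LiveBLAzer B/G FRET substrate, 2 h RT.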

Sequence of Muscarinic acetylcholine receptor M1 (Homo sapiens) (P11229 whole entry, looked up): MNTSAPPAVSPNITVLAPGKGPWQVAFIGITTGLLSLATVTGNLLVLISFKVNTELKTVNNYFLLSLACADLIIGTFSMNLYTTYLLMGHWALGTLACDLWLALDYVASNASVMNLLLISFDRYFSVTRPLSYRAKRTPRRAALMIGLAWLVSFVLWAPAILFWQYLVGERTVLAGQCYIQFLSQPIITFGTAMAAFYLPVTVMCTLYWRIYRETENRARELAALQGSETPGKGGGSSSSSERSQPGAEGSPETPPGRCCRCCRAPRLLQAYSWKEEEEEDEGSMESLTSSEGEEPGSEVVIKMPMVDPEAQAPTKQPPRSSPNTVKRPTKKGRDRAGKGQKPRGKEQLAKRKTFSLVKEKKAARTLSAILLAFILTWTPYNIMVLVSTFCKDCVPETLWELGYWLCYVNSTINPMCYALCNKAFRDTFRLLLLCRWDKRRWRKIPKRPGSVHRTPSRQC
Sequence of Beta-2 adrenergic receptor (Homo sapiens) (P07550 whole entry, looked up): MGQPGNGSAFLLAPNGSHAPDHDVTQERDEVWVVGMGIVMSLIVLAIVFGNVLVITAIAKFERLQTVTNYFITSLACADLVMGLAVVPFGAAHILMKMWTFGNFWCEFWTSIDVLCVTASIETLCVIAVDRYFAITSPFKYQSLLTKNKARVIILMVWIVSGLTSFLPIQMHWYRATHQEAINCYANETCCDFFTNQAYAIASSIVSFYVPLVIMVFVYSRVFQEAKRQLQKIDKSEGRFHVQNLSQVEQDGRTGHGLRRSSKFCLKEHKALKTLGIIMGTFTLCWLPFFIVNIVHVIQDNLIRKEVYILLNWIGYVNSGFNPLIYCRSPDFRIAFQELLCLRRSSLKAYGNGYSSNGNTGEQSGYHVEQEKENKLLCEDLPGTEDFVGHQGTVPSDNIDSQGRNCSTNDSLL
Sequence of 5-hydroxytryptamine receptor 2A (Homo sapiens) (P28223 whole entry, looked up): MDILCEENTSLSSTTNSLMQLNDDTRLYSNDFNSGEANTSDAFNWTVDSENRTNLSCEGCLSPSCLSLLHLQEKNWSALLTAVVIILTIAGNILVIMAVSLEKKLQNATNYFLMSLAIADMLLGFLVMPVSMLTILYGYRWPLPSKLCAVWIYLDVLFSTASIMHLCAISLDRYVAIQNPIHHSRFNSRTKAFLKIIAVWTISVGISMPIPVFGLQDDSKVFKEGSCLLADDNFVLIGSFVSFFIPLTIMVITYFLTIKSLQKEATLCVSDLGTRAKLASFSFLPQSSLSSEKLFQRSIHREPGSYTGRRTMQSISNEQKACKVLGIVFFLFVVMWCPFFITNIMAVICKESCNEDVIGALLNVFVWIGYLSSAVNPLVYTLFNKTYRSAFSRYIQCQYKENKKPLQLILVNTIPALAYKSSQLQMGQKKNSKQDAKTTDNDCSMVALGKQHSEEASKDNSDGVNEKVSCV
Sequence of D(2) dopamine receptor (Homo sapiens) (P14416 whole entry, looked up): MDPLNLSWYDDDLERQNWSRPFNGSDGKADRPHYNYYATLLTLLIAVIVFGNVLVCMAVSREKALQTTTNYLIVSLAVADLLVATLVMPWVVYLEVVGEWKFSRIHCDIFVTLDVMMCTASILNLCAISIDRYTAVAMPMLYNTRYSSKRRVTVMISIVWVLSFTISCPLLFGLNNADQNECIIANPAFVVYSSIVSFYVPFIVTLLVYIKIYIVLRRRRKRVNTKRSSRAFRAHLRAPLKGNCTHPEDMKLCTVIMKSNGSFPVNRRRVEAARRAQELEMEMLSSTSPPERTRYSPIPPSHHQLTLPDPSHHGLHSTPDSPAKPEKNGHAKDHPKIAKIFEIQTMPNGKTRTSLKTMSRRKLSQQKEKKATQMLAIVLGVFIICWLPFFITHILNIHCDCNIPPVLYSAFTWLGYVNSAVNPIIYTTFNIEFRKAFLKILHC
Sequence of Gonadotropin-releasing hormone receptor (Homo sapiens) (P30968 whole entry, looked up): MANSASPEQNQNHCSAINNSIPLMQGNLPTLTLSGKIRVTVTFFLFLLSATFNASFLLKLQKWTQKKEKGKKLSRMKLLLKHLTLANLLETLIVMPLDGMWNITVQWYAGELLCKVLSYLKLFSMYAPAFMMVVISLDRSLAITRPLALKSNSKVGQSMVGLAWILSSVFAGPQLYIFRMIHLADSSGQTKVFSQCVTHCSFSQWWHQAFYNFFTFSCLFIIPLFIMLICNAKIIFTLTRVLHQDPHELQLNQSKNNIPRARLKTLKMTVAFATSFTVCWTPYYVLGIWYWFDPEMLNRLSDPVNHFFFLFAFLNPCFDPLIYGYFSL

Consider `C=C(c1ccc(C(=O)O)cc1)c1cc2c(cc1C)C(C)(C)CCC2(C)C`, for which the Potency is 27.3 µM (active) and 23.7 µM (active) in assay [1]; 20.4 µM (active) and inactive in assay [4]; “inactive and 12.6 µM (active)” in assay [6]; “inactive and 18.3 µM (active)” in [8]. Besides, the Potency result in assay [2], in assay [3], in [5], in assay [7], in assay [9] and in assay [10] was “inactive” throughout. In addition, the Potency entry in assay [11], in [12], in assay [13] and in [14] was “inactive” each time.
Consider `Nc1ccccc1S(=O)(=O)O`, for which the Potency result in assay [1], in [2], in assay [3], in assay [15], in assay [16] and in assay [17] was “inactive” each time. The Potency result in assay [4], in assay [5], in assay [6], in [18], in assay [7] and in [19] was “inactive” throughout. For the same molecule, the Potency result in assay [8], in [9], in [20], in assay [10], in [11] and in assay [13] was “inactive” throughout.
In the case of `CC(C)(C)OC(=O)c1cccc(N)c1`, the Potency entry in [1], in assay [2], in [3], in assay [15], in [16] and in [17] was “inactive” in each case. The Potency result in assay [4], in [5], in [6], in assay [18], in assay [7] and in [19] was “inactive” in each case. For the same molecule, the Potency entry in [8], in [9], in assay [20], in [10], in assay [11] and in [12] was “inactive” in each case. For the same molecule, the Potency entry in [13] and in assay [14] was “inactive” each time.
As to `O=C1OC2(c3cc(Br)c(O)c(Br)c3Oc3c2cc(Br)c(O)c3Br)c2c(Cl)c(Cl)c(Cl)c(Cl)c21`, the Potency in [1] is 4.86 µM (active) and 18.6 µM (active); in assay [3], 39 µM (active) and 23.6 µM (active); in [9], 49.1 µM (active) and 33.4 µM (active). Moreover, the Potency entry in assay [2], in assay [4], in assay [5], in assay [6], in [20] and in assay [12] was “inactive” throughout. The Potency result in [13] was “inactive”.
Take `CCCC(C)C(O)CC` (configuration not stated): the Potency entry in [1], in assay [2], in assay [3], in assay [17], in assay [4] and in assay [5] was “inactive” each time. Besides, the Potency entry in assay [18], in [7], in assay [19], in assay [8], in assay [9] and in assay [20] was “inactive” throughout. The Potency entry in assay [10], in assay [11], in [12], in assay [13] and in assay [14] was “inactive” each time.
Consider `C[C@@H](O)[C@H]1C(=O)N2C(C(=O)O)=C([C@H]3CCCO3)S[C@H]12`, for which the Potency entry in assay [1], in assay [2], in [3], in [15], in assay [16] and in assay [17] was “inactive” in each case. Moreover, the Potency result in assay [4], in assay [5], in assay [6], in [18], in [7] and in assay [19] was “inactive” in each case. The Potency entry in assay [8], in [9], in assay [20], in [10], in assay [11] and in assay [12] was “inactive” in each case. In addition, the Potency result in assay [13] and in assay [14] was “inactive” in each case.
Consider `CN(C)CCCNCCC#N`, for which the Potency entry in assay [1], in assay [2], in assay [3], in assay [15], in assay [16] and in assay [17] was “inactive” each time. Also, the Potency result in assay [4], in [5], in assay [6], in [18], in assay [19] and in assay [8] was “inactive” each time. In addition, the Potency result in [9], in assay [20], in [10], in [11], in [13] and in [14] was “inactive” throughout.
